About 83,000 compounds went through this panel and 20% of them were active in at least one assay; those are over-represented in the sample as a whole.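 96-well plates, one dose, 48 hours. Percent growth reported; active if below 10.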 Values without a mark were called inactive. Calls of active or inactive are those of the source.

Some test systems named below: SR leukemia; RPMI-8226 leukemia; OVCAR-8 ovarian; OVCAR-5 ovarian; OVCAR-4 ovarian; SK-OV-3 ovarian; IGROV1 ovarian; OVCAR-3 ovarian; HS 578T breast; NCI/ADR-RES ovarian; T-47D breast; BT-549 breast; MDA-MB-435 melanoma; SW-620 colon; MCF7 breast; HCT-116 colon; HCC-2998 colon; KM12 colon.
Holding throughout (experiment): NCI-60 one-dose screen, 48 h (100 = growth as untreated, 0 = no growth, -100 = all killed)
Holding throughout (conditions): 10 µM unless noted

On to `CC1(C)CC[C@]23CC[C@]4(C)[C@H](CC[C@@H]5[C@@]6(C)CCCNC(C)(C)[C@@H]6CC[C@]54C)[C@H]2[C@H]1OC3`, for which the growth in the experiment with SR leukemia was -30.2% (active); in the experiment with RPMI-8226 leukemia it was -29.7% (active); in the experiment with OVCAR-8 ovarian, -45.6% (active); in the experiment on OVCAR-5 ovarian it was 8.55% (active); in the experiment on OVCAR-4 ovarian, -51.2% (active); in the experiment on SK-OV-3 ovarian, 75.8%. Moreover, the growth in the experiment on IGROV1 ovarian is -58.7% (active); with OVCAR-3 ovarian, -31.2% (active); in the experiment on HS 578T breast, -9.12% (active); in the experiment with NCI/ADR-RES ovarian, -19.6% (active); with T-47D breast it was 2.46% (active); with BT-549 breast, 76.4%. Also, the growth with MDA-MB-435 melanoma is -80% (active); in the experiment with SW-620 colon it was -71.9% (active); with MCF7 breast, -25% (active); with HCT-116 colon, -99.4% (active); in the experiment with HCC-2998 colon, -55.5% (active); in the experiment with KM12 colon, -69% (active).
For `Cc1cc(C(=O)/C=C/c2ccc[nH]2)ccc1-n1ccc(C(F)(F)F)n1`, the growth in the experiment with SR leukemia was 28.4%; in the experiment on RPMI-8226 leukemia, -40.1% (active); in the experiment on OVCAR-8 ovarian, 85.6%; in the experiment with OVCAR-5 ovarian, 95.8%; with OVCAR-4 ovarian, 74.7%; in the experiment on SK-OV-3 ovarian, 129%. Besides, the growth with IGROV1 ovarian was 92.3%; with OVCAR-3 ovarian, 4.46% (active); in the experiment with HS 578T breast, 94.3%; with NCI/ADR-RES ovarian, 89.3%; in the experiment on T-47D breast it was 85%; with BT-549 breast, -35% (active). For the same compound, the growth in the experiment on MDA-MB-435 melanoma was 97.4%; with SW-620 colon, 96.6%; in the experiment on MCF7 breast, 82.7%; in the experiment with HCT-116 colon it was 88.5%; with HCC-2998 colon it was 108%; with KM12 colon, -14% (active).
Consider `Cc1c(C(=O)NCCC(=O)NO)sc2ncnc(Nc3ccc(NC(=O)Nc4cccc(C(F)(F)F)c4)cc3)c12`, for which the growth was 101% in the experiment with SR leukemia; 102% in the experiment with RPMI-8226 leukemia; 102% with OVCAR-8 ovarian; 104% with OVCAR-5 ovarian; 105% in the experiment with OVCAR-4 ovarian; 115% in the experiment on SK-OV-3 ovarian. Further, the growth in the experiment on IGROV1 ovarian was 102%; in the experiment with OVCAR-3 ovarian, 112%; in the experiment with HS 578T breast, 93.5%; in the experiment with NCI/ADR-RES ovarian it was 103%; in the experiment on T-47D breast, 101%; with BT-549 breast it was 137%. In addition, the growth in the experiment on MDA-MB-435 melanoma is 103%; with SW-620 colon it was 104%; in the experiment on MCF7 breast, 89.2%; in the experiment with HCT-116 colon it was 108%; in the experiment on HCC-2998 colon it was 112%; with KM12 colon, 100%.
With `O=C1Nc2cc(-c3ccc(NS(=O)(=O)c4ccccc4)cc3)ccc2/C1=C/c1ccc[nH]1`, the growth was 6.67% (active) in the experiment on SR leukemia; 77.8% in the experiment on RPMI-8226 leukemia; 97.1% in the experiment with OVCAR-8 ovarian; 52% in the experiment on OVCAR-5 ovarian; 68.7% with OVCAR-4 ovarian; 79.1% in the experiment on SK-OV-3 ovarian. Moreover, the growth in the experiment on IGROV1 ovarian is 93.1%; with OVCAR-3 ovarian, 108%; in the experiment on HS 578T breast, 97.7%; with NCI/ADR-RES ovarian, 92.6%; in the experiment with T-47D breast it was 18.5%; in the experiment on BT-549 breast, 24.6%. For the same compound, the growth was 88.2% in the experiment on MDA-MB-435 melanoma; 84.9% in the experiment with SW-620 colon; 6.53% (active) in the experiment with MCF7 breast; 82% with HCT-116 colon; 91.6% with HCC-2998 colon; 46.7% with KM12 colon.
As for `COc1cc(CC(=O)c2ccc(O)c(OC)c2)ccc1O`, the growth is 90.1% in the experiment with SR leukemia; 97.9% in the experiment with RPMI-8226 leukemia; 97.9% in the experiment with OVCAR-8 ovarian; 97.9% with OVCAR-5 ovarian; 103% in the experiment on OVCAR-4 ovarian; 99.7% in the experiment on SK-OV-3 ovarian. The growth is 111% in the experiment on IGROV1 ovarian; 105% in the experiment on OVCAR-3 ovarian; 98.5% in the experiment with HS 578T breast; 100% in the experiment on NCI/ADR-RES ovarian; 89.6% in the experiment on T-47D breast; 110% with BT-549 breast. The growth in the experiment on MDA-MB-435 melanoma is 112%; in the experiment with SW-620 colon it was 102%; in the experiment with MCF7 breast, 96.9%; in the experiment with HCT-116 colon, 100%; in the experiment on HCC-2998 colon, 103%; in the experiment on KM12 colon, 103%.
For the compound `COc1cccc(/C=N/NC(=O)c2cnn3c2NC(c2ccccc2)C3)c1Oc1ccccc1` (configuration not stated), the growth with SR leukemia is 43.1%; in the experiment with RPMI-8226 leukemia, 100%; in the experiment with OVCAR-8 ovarian, 89%; in the experiment on OVCAR-5 ovarian, 97.4%; in the experiment with OVCAR-4 ovarian, 98.9%; with SK-OV-3 ovarian it was 90.8%. For the same compound, the growth with IGROV1 ovarian was 78.4%; in the experiment with OVCAR-3 ovarian, 42%; with HS 578T breast, 93.4%; in the experiment on NCI/ADR-RES ovarian, 87.9%; in the experiment on T-47D breast, 79.8%; in the experiment on BT-549 breast, 65.7%. The growth in the experiment with MDA-MB-435 melanoma is 1.99% (active); with SW-620 colon, 65.6%; in the experiment with MCF7 breast, 47.7%; in the experiment on HCT-116 colon it was 55.6%; in the experiment on HCC-2998 colon it was 91%; in the experiment with KM12 colon it was 51.8%.
Consider `CCOC(=O)c1cc(C(=O)c2ccc(OC)cc2)n2ccc(/C=C/c3cc[n+](CC(=O)c4ccc(OC)cc4)cc3)cc12`, for which the growth was -29.5% (active) with SR leukemia; 10.4% with RPMI-8226 leukemia; 21.1% in the experiment on OVCAR-8 ovarian; 87.1% in the experiment with OVCAR-5 ovarian; 16.1% in the experiment with OVCAR-4 ovarian; 109% with SK-OV-3 ovarian. Moreover, the growth with IGROV1 ovarian was 63.1%; in the experiment with OVCAR-3 ovarian it was 60.9%; in the experiment on HS 578T breast it was 105%; in the experiment with NCI/ADR-RES ovarian it was 98.1%; in the experiment with T-47D breast, 36.3%; with BT-549 breast, 86%. The growth with MDA-MB-435 melanoma is 77%; in the experiment on SW-620 colon, 5.72% (active); in the experiment on MCF7 breast it was -62.6% (active); with HCT-116 colon, 3.01% (active); with HCC-2998 colon it was 36.7%; in the experiment on KM12 colon, 91.9%.
With `CN[C@@H](C)C(=O)N[C@H]1CCS[C@H]2CC(C)(C)[C@@H](C(=O)N[C@H]3c4ccccc4C[C@H]3OCC#CC#CCO[C@@H]3Cc4ccccc4[C@@H]3NC(=O)[C@H]3N4C(=O)[C@@H](NC(=O)[C@H](C)NC)CCS[C@H]4CC3(C)C)N2C1=O`, the growth with SR leukemia is 36.1%; with RPMI-8226 leukemia, 71.2%; with OVCAR-8 ovarian, 77.3%; with OVCAR-5 ovarian, 109%; with OVCAR-4 ovarian it was -33.1% (active); in the experiment on SK-OV-3 ovarian, -71.6% (active). Further, the growth with IGROV1 ovarian is 116%; in the experiment on OVCAR-3 ovarian it was 86.2%; with HS 578T breast, 82.2%; in the experiment with NCI/ADR-RES ovarian, 109%; in the experiment with T-47D breast, 86.1%; in the experiment with BT-549 breast, -15.4% (active). Also, the growth in the experiment on MDA-MB-435 melanoma was 54.8%; with SW-620 colon it was 105%; in the experiment with MCF7 breast, 64.7%; in the experiment with HCT-116 colon, 99%; with HCC-2998 colon, 90.2%; with KM12 colon it was 110%.
For the compound `O=S(=O)(NCCNc1nccc(-c2c(-c3cccc(O)c3)nc3occn23)n1)c1ccccc1`, the growth in the experiment with SR leukemia is 75.7%; with RPMI-8226 leukemia, 92.8%; with OVCAR-8 ovarian it was 79.8%; in the experiment with OVCAR-5 ovarian it was 117%; in the experiment on OVCAR-4 ovarian it was 123%; in the experiment with SK-OV-3 ovarian, 97.2%. The growth in the experiment on IGROV1 ovarian is 47.8%; in the experiment with OVCAR-3 ovarian, 97.9%; in the experiment on HS 578T breast it was 91.8%; in the experiment with NCI/ADR-RES ovarian, 112%; with T-47D breast it was 74%; in the experiment on BT-549 breast, 96%. Also, the growth with MDA-MB-435 melanoma was 28.5%; in the experiment on SW-620 colon, 103%; in the experiment with MCF7 breast, 49.4%; in the experiment on HCT-116 colon, 53.8%; in the experiment on HCC-2998 colon, 113%; in the experiment with KM12 colon, 83.3%.

The values are drawn from PubChem BioAssay (NCI).
